A short description of experiment [1]: antimalarial activity against Dd2 strain (AID 2302;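 active means growth inhibition above 50% at the single 2 µM test dose, taken to imply half-maximal potency below 2 µM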;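 further: 0% = DMSO untreated growth and 100% = chloroquine plus artemisinin killed control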). To be noted: P. falciparum Dd2 in RBCs, LDH growth readout, 72 h; at 2 µM; stronger effect = higher value.
Experiment [2] in a line: human hepatoma cell viability loss – ATP luminescence, cytotoxicity control for P. falciparum antimalarial project, primary screen (AID 2303;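 active means inhibition above 50%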;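 further: 0% = DMSO wells and 100% = digitonin-killed cells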). Conditions: HepG2 viability, 24-48 h, at 10 µM, stronger effect = higher value.
The target of experiment [3] is L-lactate dehydrogenase (Plasmodium falciparum (isolate CDC / Honduras)) (UniProt Q27743). The experiment in a line: PfLDH activity inhibition – cell lysate, 3D7 strain, counter-screen for P. falciparum growth inhibition project (AID 2304).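 Further: 0% = vehicle and 100% = reference inhibitor.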 To be noted: P. falciparum 3D7 crude extract, LDH APAD/NBT absorbance; at 2 µM; stronger effect = higher value. (In general: The purpose of a counterscreen is to sort out artefacts and off-target activity.)
L-lactate dehydrogenase (Plasmodium falciparum (isolate CDC / Honduras)), sequence (Q27743 whole entry, looked up): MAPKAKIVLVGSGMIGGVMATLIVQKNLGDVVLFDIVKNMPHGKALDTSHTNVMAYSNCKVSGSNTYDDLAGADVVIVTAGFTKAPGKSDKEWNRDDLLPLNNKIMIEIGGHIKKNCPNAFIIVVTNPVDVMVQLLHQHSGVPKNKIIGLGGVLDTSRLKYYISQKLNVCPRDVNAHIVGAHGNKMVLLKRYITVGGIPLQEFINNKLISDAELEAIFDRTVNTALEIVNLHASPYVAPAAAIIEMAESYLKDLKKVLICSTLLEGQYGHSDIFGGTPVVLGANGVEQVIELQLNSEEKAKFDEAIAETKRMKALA

Experiment [4] in a line: inhibition of 3D7 malaria parasite growth – strain 3D7 (AID 2306).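 Further: 0% = DMSO wells and 100% = chloroquine plus artemisinin control wells.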 To be noted: P. falciparum 3D7 erythrocytic growth, LDH absorbance, 72 h; at 2 µM; stronger effect = higher value.
Experiment [5] deals with Calcium-dependent protein kinase 1 (Plasmodium falciparum (isolate 3D7)) (UniProt P62344). The experiment in a line: PfCDPK1 kinase inhibitors, biochemical, TCAMS library (AID 1159585; cut-off not given, nearly all actives have IC50 up to about 0.98 µM;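 further: inhibitors leave more ATP so luminescence rises with inhibition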). To be noted: recombinant PfCDPK1, Kinase-Glo ATP depletion luminescence. A general note: In Kinase-Glo more light means more ATP remaining.
Calcium-dependent protein kinase 1 (Plasmodium falciparum (isolate 3D7)), sequence (P62344 whole entry, looked up): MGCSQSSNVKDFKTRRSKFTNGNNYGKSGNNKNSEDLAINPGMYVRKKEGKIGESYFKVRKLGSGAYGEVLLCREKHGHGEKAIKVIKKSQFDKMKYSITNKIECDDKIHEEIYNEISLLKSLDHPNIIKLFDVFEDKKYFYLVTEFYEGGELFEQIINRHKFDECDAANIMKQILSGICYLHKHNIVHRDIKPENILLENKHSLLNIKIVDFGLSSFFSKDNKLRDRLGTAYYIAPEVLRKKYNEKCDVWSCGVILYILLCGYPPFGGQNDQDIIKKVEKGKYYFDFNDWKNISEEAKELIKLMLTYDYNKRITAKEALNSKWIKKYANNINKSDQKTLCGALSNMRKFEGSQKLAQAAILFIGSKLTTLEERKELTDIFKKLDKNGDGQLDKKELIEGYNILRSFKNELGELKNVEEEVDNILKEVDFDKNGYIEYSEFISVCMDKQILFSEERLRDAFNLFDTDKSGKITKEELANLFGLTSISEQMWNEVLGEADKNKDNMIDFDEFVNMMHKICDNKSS
The target in experiment [6] is Plasmodium falciparum protein kinase 6 (PK6, PF3D7_1337100) (UniProt Q8IDW1). In words: PfPK6 kinase inhibitors, biochemical, TCAMS library (AID 1159586). To be noted: recombinant PfPK6, Kinase-Glo ATP depletion luminescence.
Plasmodium falciparum protein kinase 6 (PK6, PF3D7_1337100), sequence (Q8IDW1 1-305): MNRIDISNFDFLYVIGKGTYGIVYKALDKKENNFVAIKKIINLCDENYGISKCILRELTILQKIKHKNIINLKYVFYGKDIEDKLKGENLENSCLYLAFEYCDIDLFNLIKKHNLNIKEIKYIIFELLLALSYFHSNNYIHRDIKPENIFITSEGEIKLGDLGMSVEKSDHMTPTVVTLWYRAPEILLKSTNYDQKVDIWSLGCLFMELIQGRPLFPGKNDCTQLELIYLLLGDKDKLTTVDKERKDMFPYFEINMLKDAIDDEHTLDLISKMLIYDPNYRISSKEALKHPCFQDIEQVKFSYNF
For experiment [7], the target named is Protein kinase 7 (PK7), Plasmodium falciparum 3D7 (PF3D7_0213400) (UniProt Q7YTF7). The experiment in a line: inhibition of Plasmodium PK7 catalytic activity – biochemical, TCAMS antimalarial set, Kinase-Glo luminescence (AID 1159587). Conditions: recombinant PfPK7, Kinase-Glo ATP depletion luminescence.
Protein kinase 7 (PK7), Plasmodium falciparum 3D7 (PF3D7_0213400), sequence (Q7YTF7 1-343): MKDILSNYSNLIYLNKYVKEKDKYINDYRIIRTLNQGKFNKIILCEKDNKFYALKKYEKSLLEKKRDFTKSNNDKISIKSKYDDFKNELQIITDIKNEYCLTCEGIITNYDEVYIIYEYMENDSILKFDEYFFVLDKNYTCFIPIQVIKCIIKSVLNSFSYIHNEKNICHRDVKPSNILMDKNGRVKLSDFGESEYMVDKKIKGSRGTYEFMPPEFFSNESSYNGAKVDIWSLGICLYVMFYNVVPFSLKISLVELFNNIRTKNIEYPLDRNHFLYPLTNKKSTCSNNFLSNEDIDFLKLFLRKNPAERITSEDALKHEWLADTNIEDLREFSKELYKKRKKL
Experiment [8] deals with Calcium-dependent protein kinase 4 (Plasmodium falciparum (isolate 3D7)) (UniProt Q8IBS5). The experiment in a line: PfCDPK4 kinase inhibitors, biochemical, TCAMS library (AID 1159588; cut-off not given, nearly all actives have IC50 up to about 0.91 µM). To be noted: recombinant PfCDPK4, Kinase-Glo ATP depletion luminescence.
Calcium-dependent protein kinase 4 (Plasmodium falciparum (isolate 3D7)), sequence (Q8IBS5 whole entry, looked up): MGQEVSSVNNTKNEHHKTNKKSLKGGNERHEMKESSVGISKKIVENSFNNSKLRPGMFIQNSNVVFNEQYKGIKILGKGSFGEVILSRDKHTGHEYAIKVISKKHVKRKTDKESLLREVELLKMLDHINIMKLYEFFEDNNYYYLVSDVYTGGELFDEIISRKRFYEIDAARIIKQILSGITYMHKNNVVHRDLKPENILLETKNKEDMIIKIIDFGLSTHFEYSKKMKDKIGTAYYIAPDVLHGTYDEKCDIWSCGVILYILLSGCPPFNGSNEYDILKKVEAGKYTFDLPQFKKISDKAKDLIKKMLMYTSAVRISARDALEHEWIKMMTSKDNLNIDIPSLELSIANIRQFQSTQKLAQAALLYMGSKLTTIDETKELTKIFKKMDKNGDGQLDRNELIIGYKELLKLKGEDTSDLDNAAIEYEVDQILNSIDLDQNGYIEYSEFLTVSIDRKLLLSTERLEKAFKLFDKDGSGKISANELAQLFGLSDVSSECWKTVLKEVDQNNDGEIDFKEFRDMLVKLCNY

This is an account of results in PubChem BioAssay.

A number with no mark means an inactive call. For some assays here: Entries with a potency or affinity are not part of this list. Active and inactive are the calls of the source. Unless noted, how the calls were made is not given here.

In the case of `Cc1cc2ccccc2n1CC(=O)N1CC(C(=O)N2CCCCC2)Oc2ccccc21` (configuration not stated), the growth inhibition in experiment [1] was 77% (active); in experiment [4], 99% (active). Besides, the inhibition (as a rule, the drop in the measured response relative to a control, in per cent) in experiment [2] is -1%; in experiment [3], 2%. Moreover, the outcome in experiment [5], in experiment [6], in experiment [7] and in experiment [8] was inactive.
On to `Cc1c(Cl)ccc2sc(N3CCN(C(=O)c4ccc([N+](=O)[O-])o4)CC3)nc12`, for which the growth inhibition was 93% (active) in experiment [1] and 96% (active) in experiment [4]. For the same compound, the inhibition in experiment [2] is -2%; in experiment [3] it was 3%. Moreover, the outcome in experiment [5], in experiment [6], in experiment [7] and in experiment [8] was inactive.
As for `COc1ccc(NC(=O)c2ccc(-c3nc(-c4ccc(Cl)cc4)cs3)cc2)cc1N1CCN(C)CC1`, the growth inhibition in experiment [1] is 34%; in experiment [4], 91% (active). Also, the inhibition in experiment [2] was 30%; in experiment [3], 0%. In addition, the result in experiment [5], in experiment [6], in experiment [7] and in experiment [8] was inactive.
On to `COc1ccc(C2CC(=O)C3=C(C2)NC(C)=C(C(=O)OC2CCCC2)C3c2cccc(O)c2)cc1OC` (configuration not stated), for which the growth inhibition in experiment [1] is 98% (active); in experiment [4], 101% (active). Besides, the inhibition was 8% in experiment [2] and -1% in experiment [3]. The result in experiment [5], in experiment [6], in experiment [7] and in experiment [8] was inactive.
In the case of `CCCC(=O)Nc1ccc(OCCCN(Cc2cccc(C(F)(F)F)c2)c2ccc(C#N)c(C(F)(F)F)c2)cc1`, the figures for the growth inhibition in experiment [1] and in experiment [4] were 89% (active) and 90% (active), respectively. In addition, the inhibition in experiment [2] is -12%; in experiment [3], -5%. For the same compound, the result in experiment [5], in experiment [6], in experiment [7] and in experiment [8] was inactive.
In the case of `COc1ccc(NC(=O)[C@H](CC(C)C)Nc2cc(C)nc(NCc3cccc(C)c3)n2)cc1`, the growth inhibition in experiment [1] was 90% (active); in experiment [4], 101% (active). Also, the inhibition in experiment [2] was 24%; in experiment [3] it was -1%. Also, the outcome in experiment [5], in experiment [6], in experiment [7] and in experiment [8] was inactive.
Consider `Clc1ccc(CNc2nc(NCCc3cnc[nH]3)nc(NC3CCCCC3)n2)cc1`, for which the figures for the growth inhibition in experiment [1] and in experiment [4] were 1% and 100% (active), respectively. For the same compound, the inhibition was -5% in experiment [2] and -3% in experiment [3]. Besides, the result in experiment [5], in experiment [6], in experiment [7] and in experiment [8] was inactive.
On to `Cc1noc(-c2cccs2)c1C(=O)NC(C)c1cccc2ccccc12` (configuration not stated), for which the growth inhibition in experiment [1] is 95% (active); in experiment [4], 97% (active). Further, the inhibition in experiment [2] is -2%; in experiment [3], -4%. Also, the result in experiment [5], in experiment [6], in experiment [7] and in experiment [8] was inactive.
Turning to `COc1ccc(-c2cccc(NC(=O)c3cccc(Cl)c3)c2)cc1CNC(C)C`, the growth inhibition was 8% in experiment [1] and 102% (active) in experiment [4]. Besides, the figures for the inhibition in experiment [2] and in experiment [3] were 15% and -2%, respectively. Moreover, the result in experiment [5], in experiment [6], in experiment [7] and in experiment [8] was inactive.
In the case of `COc1ccc(-c2cccc(NC(=O)c3ccc(C#N)cc3)c2)cc1CN1CCN(C)CC1`, the results for the growth inhibition in experiment [1] and in experiment [4] were 2% and 93% (active), respectively. Besides, the figures for the inhibition in experiment [2] and in experiment [3] were 24% and -3%, respectively. Besides, the outcome in experiment [5], in experiment [6], in experiment [7] and in experiment [8] was inactive.
As to `Cc1cc(-c2ccc(NC(=O)c3coc4ccc(N5C[C@@H](C)N(C)[C@@H](C)C5)cc34)cc2C)cc(C)n1`, the growth inhibition was 62% (active) in experiment [1] and 94% (active) in experiment [4]. The values for the inhibition in experiment [2] and in experiment [3] were 13% and -4%, respectively. Further, the result in experiment [5], in experiment [6], in experiment [7] and in experiment [8] was inactive.
With `Cc1ccc(NC(=O)c2ccc(CN3CCCN(Cc4cccc(C#N)c4)CC3)cc2)cc1F`, the growth inhibition in experiment [1] is 19%; in experiment [4] it was 98% (active). For the same compound, the inhibition in experiment [2] was 49%; in experiment [3], -3%. Besides, the outcome in experiment [5], in experiment [6], in experiment [7] and in experiment [8] was inactive.
Take `CC(=O)Nc1ccc(C(=O)NC2CCN(c3ccnc4cc(Cl)ccc34)CC2)cc1`: the growth inhibition in experiment [1] is 99% (active); in experiment [4] it was 101% (active). The inhibition is 5% in experiment [2] and -4% in experiment [3]. The outcome in experiment [5], in experiment [6], in experiment [7] and in experiment [8] was inactive.
With `COc1ccc2nc(C)cc(Nc3ccc(Oc4ccc(Cl)cc4)c(Cl)c3)c2c1`, the growth inhibition in experiment [1] is 100% (active); in experiment [4] it was 101% (active). Further, the inhibition was 48% in experiment [2] and -2% in experiment [3]. For the same compound, the result in experiment [5], in experiment [6], in experiment [7] and in experiment [8] was inactive.
Turning to `O=c1cc(NCCCNC2CCOc3c(Cl)cccc32)[nH]c2ccccc12` (configuration not stated), the growth inhibition is 27% in experiment [1] and 96% (active) in experiment [4]. For the same compound, the inhibition in experiment [2] was -3%; in experiment [3], 3%. The result in experiment [5], in experiment [6], in experiment [7] and in experiment [8] was inactive.
As for `Cc1nc2ccc3ccc(CNc4ccc(C(=O)N[C@@H](CCC(=O)O)C(=O)O)cc4)cc3c2c(=O)[nH]1`, the growth inhibition in experiment [1] is 95% (active); in experiment [4], 89% (active). The values for the inhibition in experiment [2] and in experiment [3] were 32% and 0%, respectively. Also, the outcome in experiment [5], in experiment [6], in experiment [7] and in experiment [8] was inactive.
In the case of `O=C(/C=C/c1ccc(Cl)c(Cl)c1)NCCCCCN1CCCN(C(=O)Nc2cccc(Cl)c2)CC1`, the growth inhibition in experiment [1] was 2%; in experiment [4], 102% (active). Moreover, the inhibition in experiment [2] was 11%; in experiment [3], 0%. Moreover, the outcome in experiment [5], in experiment [6], in experiment [7] and in experiment [8] was inactive.
For the compound `O=C(/C=C/c1ccc(-c2nc3ccc(Cl)cc3[nH]2)cc1)NCc1cccc(F)c1`, the growth inhibition is 68% (active) in experiment [1] and 99% (active) in experiment [4]. Moreover, the inhibition is 1% in experiment [2] and 2% in experiment [3]. Besides, the outcome in experiment [5], in experiment [6], in experiment [7] and in experiment [8] was inactive.
For the compound `COc1ccc(C=NNc2ccnc3ccccc23)c2ccccc12`, the growth inhibition in experiment [1] is 98% (active); in experiment [4], 102% (active). The inhibition is 27% in experiment [2] and 0% in experiment [3]. Also, the outcome in experiment [5], in experiment [6], in experiment [7] and in experiment [8] was inactive.
